# Reference: ChEMBL document CHEMBL4513216, “Probing the Open Global Health Chemical Diversity Library for Multistage-Active Starting Points for Next-Generation Antimalarials” (ACS Infect Dis, 2020)
# About 8,600 (12%) of roughly 69,000 compounds showed an effect of 50% or more. The full list was thinned out, with strong results kept by preference.
# System: Plasmodium berghei
# Test: Screen against P. berghei liver stage (PbLuc), transformed with Luciferase, at 10uM
# Format: functional, HepG2
# Conditions: tested at 10 uM
row,SMILES,INHIBITION
1,Cc1cc(C)n(-c2ccc(CNCc3ccc(OC(C)C)cc3)cn2)n1,53.5%
2,Cn1cccc1C(=O)N1C[C@H]2CN(Cc3cccc(F)c3)C[C@H]2C1,6.27%
3,c1ccc(-n2ccc(CN3CCCCC3Cn3cncn3)n2)cc1 (centres undefined),-10.1%
4,c1cc(CNc2ccc(-c3nc(C4CC4)no3)cn2)no1,1.98%
5,CCN(CC)C(CNS(=O)(=O)c1ccc(C(C)=O)cc1)c1ccco1 (centres undefined),26.4%
6,CNC(=O)c1cccc(Nc2cnn(C)c2)c1,23.6%
7,Cn1ccc(C(=O)N2CCCC2c2cc(CO)[nH]n2)n1 (centres undefined),14.385%
8,CCN1N=C(C(=O)N2CCCC(c3noc(C)n3)C2)CCC1=O (centres undefined),34.1%
9,NCC1CCC2(CCN(C(=O)c3ccccn3)CC2)CO1 (centres undefined),38.5%
10,Cc1nn(C)c(N(C)C)c1CNCc1ccc(Cn2cncn2)cc1,-56.7%
11,CNc1cc(CNC(=O)c2ccncc2)nc(-c2ccncc2)n1,4.08%
12,Cc1ccc(C(=O)NCC2CCN(Cc3ccccc3C#N)C2)cn1 (centres undefined),58.6%
13,COc1ccccc1N1CCN(C(=O)NC(C)c2nncn2C)CC1 (centres undefined),9.14%
14,O=C(C1CC1)N1CC[C@H]2[C@@H]1CCC(=O)N2c1ccccc1,12.1%
15,CC(C)(C)Oc1ccccc1CNC(=O)C1CCCOC1 (centres undefined),29.8%
16,CCc1nnc(CS(=O)(=O)c2ccc(C)cc2)n1C,35.1%
17,COc1ccc(C)cc1Nc1nc2c(C)nn(C)c2c(=O)n1C,-2.13%

row,SMILES,INHIBITION
1,NC(=O)COc1cccc(Cn2cc(Br)cn2)c1,27%
2,Cc1noc2nc(C3CCN(CC4=CCCOC4)CC3)cc(C(F)F)c12,39.8%
3,O=C1CN(c2ccc(CNC(=O)Nc3nccs3)cc2)CCN1,13.8%
4,CC(C)NC(=O)C1CN(C(=O)Nc2ccccc2)CC12CCOCC2 (centres undefined),17.6%
5,Nc1cc2c(nn1)CCN(C(=O)CCC1CCCCC1)C2,62.6%
6,CN1CCCC1c1nccnc1-c1ccc(C(=O)O)cc1 (centres undefined),-14.2%
7,CN(C)c1ncc(-c2cncnc2)c(C2CNCCO2)n1 (centres undefined),20.6%
8,CC(NC(=O)NCCCN(C)S(C)(=O)=O)c1ccncc1 (centres undefined),1.77%
9,O=C(NCCCSc1ccc(F)cc1)C1CCc2cn[nH]c2C1 (centres undefined),50.8%
10,O=c1c2c[nH]c(N3CCCC3)nc-2cn1C1CCS(=O)(=O)C1 (centres undefined),42.1%
11,Fc1ccc(CN2CCCC(c3nnc(-c4cnccn4)o3)C2)cc1F (centres undefined),58.6%
12,Cc1c(C(=O)NC(C)C)nnn1-c1cccc(C(F)(F)F)c1,15.2%
13,CCN(CC)C(=O)Cn1c(=O)n(Cc2ccco2)c2ncccc21,51.5%
14,c1ccc2c3c([nH]c2c1)C(c1nn[nH]n1)CCC3 (centres undefined),26.4%
15,NC(=O)c1cc(C2CCCN(C(=O)CCc3cccs3)C2)n[nH]1 (centres undefined),17.5%
16,CCOc1ccc2ccccc2c1CNCC1CCNCC1,49.2%
17,Cn1cnc2c1CCN(Cc1csc(-c3ccc(F)cc3)n1)C2,-2.522%
